We go through seven compounds from PubChem BioAssay.

The source made the active and inactive calls.

For test [1], the target named is Albumin (Bos taurus) (UniProt P02769). The test can be described thus: bovine serum albumin binders on microarray, profiling panel, artefact control for SMM control protein annotation, biochemical, small-molecule microarray, Alexa647 label, 635/667 nm fluorescence (AID 1118).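 Further: score merges 667 nm emission intensity and signal-to-noise per printed compound spot.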 As to conditions: BSA-A647 binding, fluorescence 635 nm, higher = more signal.
Albumin (Bos taurus), sequence (P02769 whole entry, looked up): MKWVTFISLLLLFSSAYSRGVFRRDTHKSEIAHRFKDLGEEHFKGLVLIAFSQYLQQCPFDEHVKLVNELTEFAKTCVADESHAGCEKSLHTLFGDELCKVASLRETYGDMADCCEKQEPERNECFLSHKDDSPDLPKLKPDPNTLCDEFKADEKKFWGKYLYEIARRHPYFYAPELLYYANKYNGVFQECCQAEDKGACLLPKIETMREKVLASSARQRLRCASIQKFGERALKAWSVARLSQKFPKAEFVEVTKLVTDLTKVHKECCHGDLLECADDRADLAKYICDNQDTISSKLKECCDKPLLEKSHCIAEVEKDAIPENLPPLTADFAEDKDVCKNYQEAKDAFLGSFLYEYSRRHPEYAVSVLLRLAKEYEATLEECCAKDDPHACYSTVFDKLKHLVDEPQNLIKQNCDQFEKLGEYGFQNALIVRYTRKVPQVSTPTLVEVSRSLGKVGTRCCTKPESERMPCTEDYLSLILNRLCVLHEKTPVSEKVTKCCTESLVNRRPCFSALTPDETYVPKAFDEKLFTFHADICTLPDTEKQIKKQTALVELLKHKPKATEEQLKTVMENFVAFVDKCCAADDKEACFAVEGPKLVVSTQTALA
A short description of test [2]: small-molecule microarray binders of probe aXIP, primary screen, biochemical, NeuroSMM set, 635/667 nm fluorescence (AID 1119).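 Further: probe is the protein aXip251-270 applied at 1 µg/mL to compound-printed slides; binding of probe to printed compounds measured as 667 nm fluorescence plus signal to noise.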 The following applies: higher = more signal, called active from +8 up or from −8 down.
Test [3] in a line: small-molecule binders of probe aNOTCH3, primary screen, biochemical, small-molecule microarray, 635/667 nm fluorescence (AID 1120).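 Further: probe is a biotin-tagged antibody raised against NOTCH3 rather than NOTCH3 protein; score merges spot fluorescence near 667 nm with spot signal to noise.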 The following applies: higher = more signal.
The nature of test [4]: small-molecule binders of probe aNOTCH2, primary screen, biochemical, small-molecule microarray, 635/667 nm fluorescence (AID 1121).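 Further: score merges feature fluorescence read at 667 nm with its signal to noise.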 As to conditions: higher = more signal.
Test [5] deals with Carbonic anhydrase 2 (Homo sapiens) (UniProt P00918). The experiment in a line: CAII small-molecule binders, profiling panel, biochemical, small-molecule microarray, Alexa647-labelled CAII (AID 1122). As to conditions: CAII-A647 binding fluorescence, higher = more signal.
Test [6] in a line: COS7 lysate on small-molecule microarray, probe aHis, 635 nm (AID 1123).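 Further: z-score combines 667nm fluorescence intensity with signal-to-noise per printed compound spot.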 As to conditions: COS7 cell lysate, fluorescence, higher = more signal.
Test [7] can be described thus: compound binding in COS7 lysate, probe aLAP1, primary screen, cell lysate, small-molecule microarray (AID 1124).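 Further: lysate comes from COS7 cells expressing LAP1 and is applied at 0.3 µg/mL; score merges spot fluorescence near 667 nm with signal-to-noise over triplicate slides.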 As to conditions: probe aLAP1, fluorescence, higher = more signal.
The test system of test [8] is Sam68 (KHDRBS1). The experiment in a line: Sam68 small-molecule binders, primary screen, biochemical, small-molecule microarray, 635 nm fluorescence (AID 1125).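 Further: score merges 667 nm channel intensity with signal to noise over triplicate slides.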 The following applies: small-molecule microarray binding, higher = more signal.
Test [9] concerns Chordin-like protein 2 (CHRDL2). The test can be described thus: CHRDL2 small-molecule binders, primary screen, biochemical, small-molecule microarray, 635 nm fluorescence (AID 1126).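 Further: printed compound slides probed with Chrdl2 protein at 4 µg/mL for 1 h at 4 C; score merges 667 nm emission intensity with signal to noise over three replicate slides.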 As to conditions: small-molecule microarray binding, fluorescence 635 nm; higher = more signal.
For test [10], the target named is Concanavalin-A (Canavalia ensiformis) (UniProt P02866). The test can be described thus: ConA small-molecule binders, primary screen, artefact control for SMM control protein annotation, biochemical, small-molecule microarray, Alexa647 label, 635 nm (AID 1127).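 Further: z combines 667 nm emission intensity with signal-to-noise across three replicate slides.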 The following applies: ConA-A647 binding fluorescence, higher = more signal.
Concanavalin-A (Canavalia ensiformis), sequence (P02866 whole entry, looked up): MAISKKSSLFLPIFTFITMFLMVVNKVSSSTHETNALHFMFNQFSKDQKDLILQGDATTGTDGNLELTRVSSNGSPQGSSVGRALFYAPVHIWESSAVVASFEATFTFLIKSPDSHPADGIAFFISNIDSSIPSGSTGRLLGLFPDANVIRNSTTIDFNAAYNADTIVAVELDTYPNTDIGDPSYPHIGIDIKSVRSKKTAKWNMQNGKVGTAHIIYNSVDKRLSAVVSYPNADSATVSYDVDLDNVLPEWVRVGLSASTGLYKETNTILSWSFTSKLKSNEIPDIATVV
Test [11] can be described thus: anti-His antibody binders, primary screen, artefact control for SMM control protein annotation, biochemical, small-molecule microarray, 635 nm fluorescence (AID 1128).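 Further: score merges feature fluorescence with signal-to-noise for each printed compound spot.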 The following applies: anti-His Alexa647 antibody binding, higher = more signal.
Test [12] relates to Human papillomavirus type 1a E7 protein (residues 1-88). The test can be described thus: HPV1a E7 small-molecule binders, primary screen, biochemical, small-molecule microarray, residues 1-88, 635 nm (AID 1129). As to conditions: small-molecule microarray binding, fluorescence 635 nm; higher = more signal.
Test [13] addresses Focal adhesion kinase 1 (Homo sapiens) (UniProt Q05397). The test can be described thus: small-molecule microarray binders of FAK, primary screen, biochemical, 635/667 nm fluorescence, BSA, DTT (AID 1130).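 Further: composite of spot emission at 667 nm and signal to noise over triplicate slides.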 As to conditions: PTK2 binding, 635 nm fluorescence, higher = more signal.
The subject of test [14] is Fibrinogen (Alexa647-labelled). The test can be described thus: fibrinogen binders on compound microarrays, profiling panel, artefact control for SMM control-protein annotation, biochemical, small-molecule microarray, 635/667 nm fluorescence (AID 1131).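 Further: z-score merges 667 nm fluorescence with per-spot signal-to-noise over triplicate slides.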 As to conditions: fibrinogen-A647 binding fluorescence, higher = more signal.
For test [15], the target named is Follistatin (Homo sapiens) (UniProt P19883). The experiment in a line: follistatin binders on small-molecule microarrays, primary screen, biochemical, small-molecule microarray, 635/667 nm fluorescence (AID 1132). As to conditions: FST binding, 635 nm fluorescence, higher = more signal.
Follistatin (Homo sapiens), sequence (P19883 whole entry, looked up): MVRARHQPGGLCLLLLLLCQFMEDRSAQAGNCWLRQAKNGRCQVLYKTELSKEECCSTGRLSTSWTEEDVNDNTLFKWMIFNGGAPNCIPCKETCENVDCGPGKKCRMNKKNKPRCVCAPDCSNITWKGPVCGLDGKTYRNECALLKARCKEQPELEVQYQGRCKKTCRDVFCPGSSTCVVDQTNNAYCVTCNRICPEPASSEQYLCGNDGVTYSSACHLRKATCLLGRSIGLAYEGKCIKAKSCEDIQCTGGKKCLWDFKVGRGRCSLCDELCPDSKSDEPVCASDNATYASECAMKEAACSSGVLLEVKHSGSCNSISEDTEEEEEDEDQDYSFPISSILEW
Test [16] deals with Fibroblast growth factor 2 (Homo sapiens) (UniProt P09038). The test can be described thus: FGF2 binders on small-molecule microarrays, primary screen, biochemical, small-molecule microarray, 635/667 nm fluorescence (AID 1133). The following applies: small-molecule microarray binding, FGF2, fluorescence 635/667; higher = more signal.
Fibroblast growth factor 2 (Homo sapiens), sequence (P09038 whole entry, looked up): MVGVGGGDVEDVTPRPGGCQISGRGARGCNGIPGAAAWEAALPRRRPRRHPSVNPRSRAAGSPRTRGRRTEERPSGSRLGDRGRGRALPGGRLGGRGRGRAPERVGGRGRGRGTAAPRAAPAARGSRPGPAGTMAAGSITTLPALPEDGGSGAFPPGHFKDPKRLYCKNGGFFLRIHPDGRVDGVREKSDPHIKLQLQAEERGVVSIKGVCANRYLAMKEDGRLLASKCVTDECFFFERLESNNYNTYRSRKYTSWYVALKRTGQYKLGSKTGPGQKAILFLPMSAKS
A short description of test [17]: mitochondrial membrane potential change in A549 cells, profiling panel, cell-based, JC-1 fluorescence, basal, 24 h, 100 nL (AID 1138).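 Further: A549 lung adenocarcinoma cells under basal conditions with no added stimulus; test concentration not given here.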 As to conditions: higher = more signal.
The subject of test [18] is Lefty1. The experiment in a line: Lefty1 binders on small-molecule microarrays, primary screen, biochemical, small-molecule microarray, 635/667 nm fluorescence (AID 1139). The following applies: small-molecule microarray binding, fluorescence 635/667; higher = more signal.
The test system of test [19] is wheat germ agglutinin (Triticum aestivum), Alexa647-labelled. The experiment in a line: wheat germ agglutinin binders on compound microarrays, profiling panel, artefact control for SMM control-protein annotation, biochemical, small-molecule microarray, 635/667 nm fluorescence (AID 1140).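 Further: score merges 667 nm feature emission with signal to noise over triplicate slides.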 The following applies: WGA-A647 binding, 635 nm fluorescence, higher = more signal.

For test [20], the target named is Luciferin 4-monooxygenase (Photinus pyralis) (UniProt P08659). The experiment in a line: firefly luciferase enzyme inhibitors, primary screen, biochemical, luminescence, purified enzyme, 2006 set (AID 1141).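 Further: cell-free assay with purified firefly luciferase at 100 ng per well in PBS; test concentration not given here.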 The following applies: SteadyGlo luminescence, 30 min, higher = more signal, called active from +8 up or from −8 down.
Luciferin 4-monooxygenase (Photinus pyralis), sequence (P08659 whole entry, looked up): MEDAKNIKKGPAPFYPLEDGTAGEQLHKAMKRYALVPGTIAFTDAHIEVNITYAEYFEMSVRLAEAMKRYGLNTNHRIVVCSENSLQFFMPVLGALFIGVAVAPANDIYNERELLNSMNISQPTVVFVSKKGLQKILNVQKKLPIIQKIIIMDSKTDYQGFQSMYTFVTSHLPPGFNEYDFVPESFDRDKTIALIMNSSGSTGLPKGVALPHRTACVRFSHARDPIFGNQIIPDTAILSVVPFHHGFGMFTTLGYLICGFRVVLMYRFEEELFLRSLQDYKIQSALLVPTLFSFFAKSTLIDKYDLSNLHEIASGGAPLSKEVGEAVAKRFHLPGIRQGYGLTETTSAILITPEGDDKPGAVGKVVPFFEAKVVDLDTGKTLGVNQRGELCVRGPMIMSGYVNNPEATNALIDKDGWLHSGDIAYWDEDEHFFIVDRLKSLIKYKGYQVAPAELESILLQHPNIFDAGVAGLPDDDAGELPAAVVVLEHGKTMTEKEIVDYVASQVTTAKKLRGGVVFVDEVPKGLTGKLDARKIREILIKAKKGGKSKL

Focal adhesion kinase 1 (Homo sapiens), sequence (Q05397 whole entry, looked up): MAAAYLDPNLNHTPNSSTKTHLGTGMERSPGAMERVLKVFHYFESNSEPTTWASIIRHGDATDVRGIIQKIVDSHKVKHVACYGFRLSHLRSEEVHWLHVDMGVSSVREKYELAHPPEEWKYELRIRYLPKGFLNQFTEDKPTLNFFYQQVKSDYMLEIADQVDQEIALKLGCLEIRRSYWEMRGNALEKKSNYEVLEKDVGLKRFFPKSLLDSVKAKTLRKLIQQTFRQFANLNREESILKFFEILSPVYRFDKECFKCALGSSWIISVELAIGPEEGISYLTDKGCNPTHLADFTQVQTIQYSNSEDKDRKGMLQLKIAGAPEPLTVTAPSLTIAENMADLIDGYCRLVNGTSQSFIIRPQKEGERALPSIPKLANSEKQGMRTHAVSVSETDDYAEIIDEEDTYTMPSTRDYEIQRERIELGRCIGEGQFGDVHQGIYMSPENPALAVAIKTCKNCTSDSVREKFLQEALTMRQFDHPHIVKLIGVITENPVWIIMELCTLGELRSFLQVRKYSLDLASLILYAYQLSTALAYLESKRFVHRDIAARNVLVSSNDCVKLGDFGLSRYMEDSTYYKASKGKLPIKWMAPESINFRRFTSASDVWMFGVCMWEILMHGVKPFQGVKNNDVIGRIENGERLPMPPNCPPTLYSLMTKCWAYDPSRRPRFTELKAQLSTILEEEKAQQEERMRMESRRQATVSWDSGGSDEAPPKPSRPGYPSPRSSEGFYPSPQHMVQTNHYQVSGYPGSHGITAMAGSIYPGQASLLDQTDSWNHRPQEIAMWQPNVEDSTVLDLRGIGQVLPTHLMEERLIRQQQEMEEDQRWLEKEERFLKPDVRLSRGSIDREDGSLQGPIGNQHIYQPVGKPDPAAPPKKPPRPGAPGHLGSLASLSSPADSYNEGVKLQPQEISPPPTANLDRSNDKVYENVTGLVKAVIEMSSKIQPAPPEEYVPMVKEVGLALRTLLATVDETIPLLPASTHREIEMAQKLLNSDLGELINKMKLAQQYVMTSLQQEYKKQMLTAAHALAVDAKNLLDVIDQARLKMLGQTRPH

For `[N-]=[N+]=Nc1ccccc1[C@H]1OC(c2ccc(OCCCO)cc2)=N[C@@]1(CCS(=O)(=O)c1ccccc1)C(N)=O`, the composite z-score in test [1] turned out to be 0.485; in [3], 0.264; in [4] it was 0.113; in test [5], 0.795; in [6], 1.43; in test [7] it was 0.469. Further, the composite z-score came out at 1.22 in test [8]; 0.0869 in [9]; 0.868 in test [10]; 2.95 in test [11]; 1.22 in test [12]; 0.26 in test [13]. In addition, the composite z-score in test [14] was 0.938; in [15], 0.794; in test [16] it was 0.0263; in test [18], -0.142; in [19], 1.21. Also, the composite Z-score in test [2] is 0.211 (inactive). Moreover, the z-score in test [17] is 0.118; in test [20], -6.6 (inactive).
On to `COCCOC(=O)N1C(=O)[C@@]2(c3cc(C#Cc4ccc(OC)cc4)ccc31)[C@H](c1ccc(OCCO)cc1)N1[C@H](c3ccccc3)[C@H](c3ccccc3)OC(=O)[C@H]1[C@@H]2C(=O)N1CCN(c2ncccn2)CC1`, for which the composite z-score in test [1] was -0.701; in test [3], -0.0311; in [4] it was -0.102; in test [5], 0.357; in test [6], 0.977; in test [7], 0.182. Also, the composite z-score came out at 1.33 in test [8]; 0.575 in test [9]; 1.11 in test [10]; 0.343 in [11]; 1.15 in test [12]; 0.424 in test [13]. Also, the composite z-score in test [14] is -0.51; in test [15], 1.21; in test [16], 1.43; in test [18] it was 1.28; in test [19], -0.0073. Moreover, the composite Z-score in test [2] was -0.799 (inactive). Besides, the z-score is -0.918 in test [17] and -0.618 (inactive) in test [20].
`O=C1C[C@@](C(=O)NC2CC2)(c2ccc([N+](=O)[O-])cc2)[C@@H](c2ccc(CO)cc2I)N1C1CCCCC1`: the composite z-score in [1] is 0.554; in [3], 0.0596; in [4], -0.14; in test [5], 0.452; in [6] it was 1.77; in test [7], -0.0328. For the same compound, the composite z-score in test [8] was 1.29; in test [9], 0.397; in test [10] it was 1.04; in test [11], 0.342; in test [12], 1.24; in [13] it was -0.109. Further, the composite z-score is 0.895 in [14]; 1.24 in test [15]; 1.27 in test [16]; 1.14 in test [18]; 0.587 in test [19]. Besides, the composite Z-score in test [2] was 0.142 (inactive). The values for the z-score in test [17] and in test [20] were 1.75 and -0.234 (inactive), respectively.
With `CC(C)[Si](C#Cc1ccc(Oc2ccccc2)cc1)(O[Si](C#Cc1ccc(Oc2ccccc2)cc1)(C(C)C)C(C)C)C(C)C`, the composite z-score is 0.216 in test [1]; -0.0188 in test [3]; -0.037 in test [4]; 0.603 in [5]; 0.407 in test [6]; 0.115 in [7]. In addition, the composite z-score in test [8] is 0.562; in [9], 0.156; in test [10], -0.76; in [11], 1.69; in [12], 0.701; in [13], 0.0273. For the same compound, the composite z-score stood at 0.654 in test [14]; 0.218 in test [15]; 0.925 in test [16]; 1.07 in [18]; 0.372 in test [19]. In test [2], the composite Z-score is 0.387 (inactive). In addition, the z-score in test [17] is 0.108; in [20] it was -0.637 (inactive).
On to `C=CCNC(=O)[C@H]1[C@@H]2C(=O)O[C@@H](c3ccccc3)[C@@H](c3ccccc3)N2[C@@H](c2ccccc2OCCO)[C@]12C(=O)Nc1ccc(C#CCC(C(=O)OC)C(=O)OC)cc12`, for which the composite z-score in test [1] is -0.195; in [3] it was 0.308; in [4], 0.0029; in [5], 0.251; in test [6], 2.23; in test [7], 0.634. The composite z-score in test [8] stood at 1.29; in [9], 1.37; in test [10] it was 0.944; in [11], 1.46; in test [12], 1.26; in test [13] it was 0.412. The composite z-score in [14] was 0.931; in test [15], 1.35; in [16], 1.27; in test [18], 1.25; in [19], 1.28. The composite Z-score in test [2] is 1.15 (inactive). In addition, the z-score in test [17] was 0.627; in [20] it was 0.62 (inactive).
Regarding `C=C(CCCC)/C(=C/C[C@@H](OC(C)=O)c1ccc(OCCO)cc1)c1cnc2ccccc2c1`, the composite z-score in test [1] was 0.631; in test [3], 0.0964; in [4], -0.0942; in test [5], 0.718; in [6], 0.696; in [7], 0.35. In addition, the composite z-score was determined as 1.28 in test [8]; 0.963 in test [9]; 0.555 in test [10]; 1.42 in test [11]; 0.974 in test [12]; 0.153 in [13]. The composite z-score in test [14] turned out to be 0.539; in test [15], 1.12; in [16], 0.502; in [18], 0.856; in test [19], 0.773. For the same compound, the composite Z-score in [2] was -0.302 (inactive). For the same compound, the z-score in test [17] was 1.49; in test [20] it was -1.81 (inactive).
In the case of `COC(=O)C(CC#Cc1ccc2c(c1)[C@]1(C(=O)N2)[C@H](C(=O)Nc2nc3ccccc3s2)[C@H]2C(=O)O[C@H](c3ccccc3)[C@H](c3ccccc3)N2[C@@H]1c1ccc(O)cc1)C(=O)OC`, the composite z-score in [1] is 0.646; in test [3], -0.0431; in test [4], -0.0846; in test [5], 0.378; in [6], 1.96; in test [7], 0.301. Also, the composite z-score in test [8] is 1.3; in test [9], 0.673; in test [10], 1.04; in test [11] it was 0.274; in test [12] it was 1.24; in test [13], 0.936. In addition, the composite z-score in test [14] came to 0.947; in [15], 1.2; in test [16], 0.973; in test [18], 0.963; in [19], 1.01. In addition, the composite Z-score in test [2] is 0.298 (inactive). Further, the z-score in [17] is -2.25; in test [20], 0.416 (inactive).
